# JMJD2A Tudor inh: inhibitors of human JMJD2A Tudor domain; Potency, µM (highest dose often 114 µM), inactives show at the top dose activity change, negative = inhibition, actives largely listed as inhibitors; O75164; 390,000 tested, 4.4% active; AlphaScreen JMJD2A-Tudor / H3K4me3 peptide binding; AID 504339; note: % is set by controls: 0 for no effect and ±100 for the full control effect; nearly all actives have a fitted effect of over 50% in size
# Target sequence (O75164 whole entry, looked up, the tested form may be a part): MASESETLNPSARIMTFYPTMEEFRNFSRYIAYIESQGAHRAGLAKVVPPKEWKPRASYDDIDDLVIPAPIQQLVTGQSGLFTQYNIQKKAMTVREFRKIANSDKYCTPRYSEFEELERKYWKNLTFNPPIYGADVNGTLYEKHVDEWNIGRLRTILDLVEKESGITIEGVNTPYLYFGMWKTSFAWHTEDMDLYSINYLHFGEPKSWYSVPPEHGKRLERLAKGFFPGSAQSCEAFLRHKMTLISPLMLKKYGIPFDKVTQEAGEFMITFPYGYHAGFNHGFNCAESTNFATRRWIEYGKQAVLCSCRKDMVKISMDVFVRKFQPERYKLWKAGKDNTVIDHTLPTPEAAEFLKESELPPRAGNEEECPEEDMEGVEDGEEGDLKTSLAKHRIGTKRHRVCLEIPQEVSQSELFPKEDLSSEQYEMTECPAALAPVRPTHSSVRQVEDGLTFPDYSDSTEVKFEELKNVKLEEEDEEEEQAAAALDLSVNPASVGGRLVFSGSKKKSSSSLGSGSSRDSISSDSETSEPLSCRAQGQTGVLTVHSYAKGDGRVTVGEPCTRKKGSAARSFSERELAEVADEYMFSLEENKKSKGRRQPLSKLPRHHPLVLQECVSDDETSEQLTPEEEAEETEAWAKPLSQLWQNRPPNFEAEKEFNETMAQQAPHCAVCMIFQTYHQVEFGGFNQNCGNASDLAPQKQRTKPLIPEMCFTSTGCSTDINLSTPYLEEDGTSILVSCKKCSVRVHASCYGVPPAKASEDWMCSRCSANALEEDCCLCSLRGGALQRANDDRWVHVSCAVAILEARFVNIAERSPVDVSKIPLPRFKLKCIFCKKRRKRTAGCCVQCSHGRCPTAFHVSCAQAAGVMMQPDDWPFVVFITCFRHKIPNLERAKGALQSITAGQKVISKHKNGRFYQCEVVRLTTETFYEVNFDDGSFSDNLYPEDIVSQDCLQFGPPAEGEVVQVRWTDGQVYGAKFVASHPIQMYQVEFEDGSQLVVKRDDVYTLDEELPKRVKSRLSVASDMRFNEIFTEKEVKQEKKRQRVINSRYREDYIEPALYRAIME
# Sfp PPTase inh: inhibitors of Bacillus subtilis Sfp phosphopantetheinyl transferase; Q9F4F7; 310,000 tested, 3.5% active; Potency, µM, without a hit: largest response in the series, negative = inhibition, most hits filed as inhibitors; Biochemical Sfp PPTase activity, qHTS;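 note: the enzyme is Sfp with the accession as filed and its product quenches rhodamine fluorescence; 0% = enzyme reaction without inhibitor and -100% = no enzyme wells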
#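 Fluorescence-quenching assay: 15 nM Sfp-PPTase preincubated 15 min at room temperature with compound, then 5 uM rhodamine-CoA and 12.5 uM BHQ-2-labelled YbbR peptide added. Fluorescence (ex 525/em 598 nm) read at start and after 30 min; difference gives rate.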
# HP1b chromo inh: blocks HP1-beta chromodomain binding to methylated histone tails. P83916. AlphaScreen HP1-beta / biotin-H3K9me3 peptide binding. Potency, µM (titrated, usually from 114 µM), for inactives: at the top dose activity change, negative = inhibition, most hits filed as inhibitors. 390,000 tested, 0.56% active. AID 540317; note: nearly all actives have a fitted effect of over 70% in size
#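 HP1-beta protein (50 nM final) preincubated 30 min at room temperature with biotinylated H3(1-18)K9me3 peptide (50 nM) in PBS pH 7.4, 0.01% Tween-20, then compound added for 30 min. AlphaScreen streptavidin donor/nickel chelate acceptor beads (10 ug/mL final), 30 min dark, luminescence read.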
# PLK1 PBD inh: blocks phosphopeptide binding to human PLK1 polo-box domain | Plk1 PBD binding of FITC phosphopeptide, fluorescence polarization | Potency, µM, inactives show max response, negative = inhibition, most hits filed as inhibitors | 360,000 tested, 2.8% active | AID 720504; note: series mostly up to about 57 µM; % is set by controls: 0 for no effect and ±100 for the full control effect; nearly all actives have a fitted effect of over 65% in size
# BAZ2B inh: BAZ2B (human) inhibition; AlphaScreen BAZ2B-H3K14Ac peptide displacement; Potency, µM (titrated, usually from 114 µM), without a hit: at the highest dose activity change, negative = inhibition, usual class: inhibitors; 360,000 tested, 4.4% active; note: % is set by controls: 0 for no effect and ±100 for the full control effect; nearly all actives have a fitted effect of over 60% in size
#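 Inhibition is scored as reduced AlphaScreen emission. The BAZ2B/b-H3(5-23)K14Ac complex (50 nM each) in PBS pH 7.4, 0.01% Tween-20 meets compound (up to 110 uM) for 30 min at RT before bead addition.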
# G9a inh: G9a (human) methyltransferase inhibition; AID 504332; Potency, µM (highest dose often 102 µM), inactives show at the highest dose activity, negative = inhibition, usual class: inhibitors; 350,000 tested, 8.8% active; G9a H3K9 monomethylation, AlphaScreen, 2 h; note: % is set by controls: 0 for no effect and ±100 for the full control effect; nearly all actives have a fitted effect of over 75% in size
#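 G9a (20 nM) preincubated 15 min RT with compounds, then 500 nM biotinylated H3K9 peptide and 20 uM SAM added; 2 h RT reaction. Monomethyl-H3K9 product detected by AlphaScreen with anti-H3K9me1 antibody, streptavidin donor and anti-rabbit IgG acceptor beads.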
# Active calls of the source: *; u = inconclusive; x = not tested or not shown; [ ] = remark or other dose. The list is not random: actives were taken first. Their share in the collection is about 12%. Calls come from the whole dose curve; as a rule, active = well fitted curve in the direction sought with a large enough effect; inconclusive = small, poorly fitted or top-dose-only effect, or another doubt; inactive = no such curve, though single readings can be large; an effect the other way counts as inactive or inconclusive. Potency is the fitted concentration of half-maximal effect.
SMILES,JMJD2A Tudor inh,Sfp PPTase inh,HP1b chromo inh,PLK1 PBD inh,BAZ2B inh,G9a inh
NNC(=O)CN1CCCc2ccccc21,3.0%[11.4 µM],9.7%,-12.3%,u,-18.7%,2.7%
Clc1cc2c(nn1)Nc1ccccc1S2,-9.3%,22.5%,24.9%,-15.4%,-0.3%,4.8%
CC(=O)NC(NC(=S)Nc1ccc(C)cc1C)C(Cl)(Cl)Cl (stereo unspecified),4.8%,14.8%,1.7%,u,-3.6%,44.7µM*
CC1CC(CC(=O)NNc2nc(-c3ccccc3)cs2)C(=O)O1 (stereo unspecified),0.3%,-29.9%,54.9%,0.0%,-10.7%,3.4%
CCN1C(C)=C(C(=O)OC)C(c2ccccc2)N2C(=O)[C@@]3(C(=O)OC)O[C@@]12C1C(=O)N(c2ccccc2)C(=O)C13 (stereo partly specified),x,1.2%,x,x,x,x
O=C(NCCC(=O)N1CCN(c2ccccc2O)CC1)c1ccc(Cl)cc1,-17.9%,x,7.6%,-1.7%,-4.8%,50.1µM*
CCCN1CNc2c(c(=O)[nH]c(=S)n2CCc2cccs2)C1,-5.4%,x,28.6%,x,x,x
CCOC(=O)C1=C(COC(=O)Cc2c(F)cccc2Cl)NC(=O)NC1C (stereo unspecified),1.3%,x,15.7%,-13.6%,-6.9%,u
COc1ccc(NC(=O)c2sc3nc(C)c(C(=O)Nc4ccc(C)cc4C)c(-c4ccc(C)o4)c3c2N)cc1,-6.5%,x,25.6%,x,-12.0%,u
Cc1ccccc1N1CCN(C2=NC(=O)/C(=C\c3cccs3)S2)CC1,-32.0%,-19.9%,4.1%,-13.9%,-32.2%,50.1µM*
COc1ccc(NC2=C3CCCC=C3N(c3ccc(OC)cc3)C2=O)cc1,u,-5.4%,5.7%,u,-32.3%,39.8µM*
O=[N+]([O-])c1cc(/C=N/N2CCN(Cc3ccccc3)CC2)ccc1Cl,u,-2.9%,u,-6.7%,11.2µM*,28.2µM*
COc1cccc(-c2nnc(SCC(N)=O)n2-c2ccc(Cl)cc2)c1,-11.3%,5.5%,24.1%,-4.2%,-7.4%,28.2µM*
CC(C)[C@@H](CSc1ccccc1)N1CCN(Cc2ccccc2)CCC1=O,-20.8%,17.8%,7.6%,-6.8%,-26.0%,22.1%
COc1cccc(C=C(C(C)=O)C(=O)c2ccccc2)c1,x,x,x,-18.8%,x,x
NC(=O)COC(=O)c1ccc(S(=O)(=O)NCc2ccco2)cc1,u,6.9%,-13.8%,-10.4%,u,u
O=C(O)C1CSC(c2ccco2)N1 (stereo unspecified),-21.8%[11.4 µM],u,39.8µM*,u,50.1µM*,3.16µM*
CCOc1ccc(C(=O)Nc2cccc3ncccc23)cc1Cl,-6.9%,-25.8%,39.2%,-8.6%,-33.1%,-8.3%
CCCCN(CC)CCCNC(=O)c1cn(-c2ccc(OC)cc2)c(=O)c2ccccc12,-16.4%,2.0%,52.3%,-5.6%,2.9%,3.8%
[C-]#[N+]/C(C#N)=C\c1cc(C(C)(C)C)c(O)c(C(C)(C)C)c1,x,44.7µM*,x,x,x,x
CCCCN(C/C=C/c1ccccc1OC)Cc1ccccc1,1.26µM*,-3.0%,u,-1.3%,u,17.8µM*
O=C(NCCCN1CCCC1)c1ccc2c(Cl)c3c(nc2c1)CCCC3,-26.1%,79.4µM*,-9.9%,-16.6%,-16.2%,u
CC1CCC/C(=C\Nc2ccccc2C(=O)O)C1=O (stereo unspecified),-26.1%,11.2%,38.1%,-3.6%,u,44.7µM*
COCCCNC(=O)c1ccc2c(=O)n(CC3CCCO3)c(=S)[nH]c2c1 (stereo unspecified),20µM*,-19.8%,9.5%,-7.3%,u,1.0%[12.7 µM]
S=c1nc(-c2ccco2)[nH][nH]1,7.08µM*,28.2µM*,u,-15.3%,u,1.78µM*
SMILES,JMJD2A Tudor inh,Sfp PPTase inh,HP1b chromo inh,PLK1 PBD inh,BAZ2B inh,G9a inh
Cc1cc(C)cc(NC(=O)C(=O)NCC(c2cccnc2)N2CCOCC2)c1 (stereo unspecified),-17.4%,x,19.7%,x,79.4µM*,-38.9%[59 µM]
COc1ccccc1-c1nc(C#N)c(N2CCc3ccccc3C2)o1,u,-20.3%,u,0.3%,10µM*,u
O=C(NCc1ccccn1)c1ccc(CS(=O)(=O)Cc2ccc(Cl)cc2)o1,-5.1%,4.3%,42.8%,-5.0%,-0.8%,-14.5%
CC1(C)O[C@@H]2C[C@H]3[C@H]4C[C@H](F)C5=CC(=O)C=C[C@@]5(C)[C@@H]4[C@H](O)C[C@]3(C)[C@]2(C(=O)CO)O1,x,-7.5%,x,x,x,16.6%[21.5 µM]
Cc1[nH][nH]c(=O)c1C(c1ccc(-c2ccc(Cl)c(Cl)c2)o1)c1c(C)[nH][nH]c1=O,u,56.2µM*,-34.6%,15µM*,u,11.2µM*
CC(OC(=O)c1ccc(C#N)cc1)C(=O)Nc1ccc(Cl)cn1 (stereo unspecified),1.4%,x,17.9%,-10.9%,10.1%,56.2µM*
CC(C(=O)NN)n1nnc(N2CCOCC2)n1 (stereo unspecified),-2.2%,4.6%,52.6%,-2.0%,0.0%,x
CCc1ccc(-n2c(CCC(=O)O)ccc2-c2cccs2)cc1,u,x,u,x,u,10µM*
O=C(C=Cc1cccc(O)c1)c1ccccc1O,u,x,-8.7%,1.68µM*,x,x
NC(=O)CC(NC(=O)c1cccc(Br)c1)c1ccc(N2CCN(c3ccccn3)CC2)c([N+](=O)[O-])c1 (stereo unspecified),u,2.6%,-6.4%,1.3%,u,50.1µM*
CCOC(=O)c1cnc(-n2nc(C)cc2C)nc1Nc1cccc(C(=O)O)c1,89.1µM*,7.3%,31.3%,-0.1%,3.5%,10µM*
O=c1[nH][nH]c2cc(=O)n(-c3ccc(Cl)cc3)nc12,u,5.4%,-12.5%,-20.9%,50.1µM*,39.8µM*
COc1ccc(OCC(=O)Nc2nc(-c3ccc(Br)cc3)ns2)cc1,7.3%,x,69.6%,x,-4.1%,-2.8%[59 µM]
CCC(C(=O)OCc1cc(=O)n2nc(CCOC)sc2n1)c1ccccc1 (stereo unspecified),5.7%,x,40.3%,x,-4.6%,7.2%[59 µM]
Cc1ccc(/C=C2/SC(=O)NC2=S)o1,39.8µM*,22.4µM*,u,18.9µM*,50.1µM*,17.8µM*

# Screens as filed in PubChem BioAssay.
